# Key:
# Format in all cases: functional
# [1] = target: Solute carrier family 2, facilitated glucose transporter member 1 (Homo sapiens) (UniProt P11166); assay: ST_JUDE_LEISH: Cytotoxicity at 2uM final concentration against transgenic Leishmania Mexicana promastigotes LmGLUT1 that are glucose transport deficient and complemented with the human glucose transporter GLUT1. Activity is measured by DNA content using SYBR green in vitro
# [2] = target: Hexose transporter 1 (Plasmodium falciparum) (UniProt O97467); assay: ST_JUDE_LEISH: Cytotoxicity at 2uM final concentration against transgenic Leishmania Mexicana promastigotes LmPfHT that are glucose transport deficient and complemented with the Plasmodium falciparum hexose transporter. Activity is measured by DNA content using SYBR green in vitro
# [3] = target: Glucose transporter (Leishmania mexicana) (UniProt O61059); assay: ST_JUDE_LEISH: Cytotoxicity at 2uM final concentration against transgenic Leishmania Mexicana promastigotes LmGT2 that are glucose transport deficient and complemented with the L. Mexicana glucose transporter 2. Activity is measured by DNA content using SYBR green in vitro
# Sequence of Solute carrier family 2, facilitated glucose transporter member 1 (Homo sapiens) (P11166 whole entry): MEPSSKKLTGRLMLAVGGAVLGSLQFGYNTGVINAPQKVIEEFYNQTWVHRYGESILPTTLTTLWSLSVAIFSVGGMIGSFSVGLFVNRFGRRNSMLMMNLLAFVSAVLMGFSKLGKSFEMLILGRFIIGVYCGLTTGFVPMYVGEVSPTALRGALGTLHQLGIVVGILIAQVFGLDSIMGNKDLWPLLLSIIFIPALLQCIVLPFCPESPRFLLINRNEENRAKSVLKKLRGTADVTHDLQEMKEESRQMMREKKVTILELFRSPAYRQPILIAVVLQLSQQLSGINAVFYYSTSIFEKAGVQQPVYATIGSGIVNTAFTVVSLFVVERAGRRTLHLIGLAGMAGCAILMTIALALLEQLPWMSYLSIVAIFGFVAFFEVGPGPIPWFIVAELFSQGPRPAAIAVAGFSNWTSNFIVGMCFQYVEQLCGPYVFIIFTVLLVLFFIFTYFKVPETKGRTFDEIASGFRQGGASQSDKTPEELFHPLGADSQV
SMILES,inhibition [1],inhibition [2],inhibition [3]
Cc1ccc(Cn2nc(N3CCNCC3)ccc2=O)cc1NC(=O)Nc1ccc(-c2ccccc2)cc1,1.5%,2.27%,-1.04%
Nn1c(=O)oc2ccc(Cl)cc2c1=O,4.15%,10.4%,10%
CC(Cc1ccc(CNC(=O)NCc2ccc(CC(C)NCCc3cccc(Cl)c3)cc2)cc1)NCCc1cccc(Cl)c1 (centres undefined),82.9%,79%,18.9%
CS(=O)(=O)NCCCNCc1ccc(-c2ccc(-c3nc4cc(C(F)(F)F)ccc4[nH]3)s2)cc1,1.6%,2.03%,1.6%
COc1ccc(CCN(C)CCCOc2ccc(NC(=O)c3cccc4c(=O)c5ccccc5[nH]c34)cc2)cc1OC,5.62%,2.58%,1.73%
O=C(Nc1ccc(-c2ccc(-c3nc4ccccc4[nH]3)s2)cc1)c1ccncc1,12.7%,8.04%,5.66%
COc1ccc(CC(C)CON2C(N)=NC(N)=NC2(C)C)cc1 (centres undefined),4.07%,4.35%,4.04%
COc1ccc2ncc(F)c([C@H](O)CN3CCC(NCc4ccc5c(c4)NC(=O)CO5)CC3)c2c1,1.17%,0.49%,1.56%
CC(C)(C)c1ccc(CNCCOc2ccc(Nc3nnc(-c4ccc(-c5ncc[nH]5)cc4)o3)c3ccccc23)cc1,2.98%,2.75%,2.83%
Cc1sc(N2CCCCC2)nc1C(=O)Nc1ccc(F)cc1C(F)(F)F,3.13%,-1.54%,0.73%
CN(C)CCCOc1cccc(CCNCc2cccc(Oc3ccc(Cl)cc3)c2)c1,2.64%,2.34%,0%
Cc1cc(=NN=Cc2ccc(Cl)cc2)c2cccc(C)c2[nH]1,10.4%,9.15%,6.63%
CN(C)CCNc1ncnc2c1[nH]c1ccc(Cl)cc12,3.7%,3.91%,2.92%
COc1ccc2c(=O)c3ccc(OC)cc3[nH]c2c1,1.08%,-2.12%,-0.67%
Cc1cccc(C(=O)N2CCN(Cc3cccc(NC(=O)c4cccs4)c3)CC2)c1,7.96%,9.38%,7.07%
COc1ccccc1CNC(=O)C(=O)Nc1c(-c2ccccc2)[nH]c2ccccc12,-3.25%,-4.12%,-1.57%
Cc1c(CNCCCNc2nc3ccccc3[nH]2)sc(C(F)F)c1Br,3.07%,0.8%,1.17%
Cc1ccccc1C1CCN(C2CCC(NC(=O)c3cc(-c4ccccc4)oc3C)CC2)CC1 (centres undefined),-1.06%,0.71%,-1.44%
COc1cccc(C(=O)C2CC2CN(C)CCC(O)c2ccc(Cl)c(Cl)c2)c1 (centres undefined),3.35%,3.48%,4.04%
CNCc1cccc2nc(-c3csc(Cc4cc(Cl)ccc4OCC(C)C)n3)[nH]c12,-0.53%,0.5%,-0.08%
Nc1cnc(C#Cc2cc3ncnc(N(CCN4CCOCC4)c4ccc(OCc5cccc(F)c5)c(Cl)c4)c3s2)cn1,1.16%,0.42%,-3.58%
CCOc1cc2ccccc2cc1CNCCCCCCNCc1cc2ccccc2cc1OCC,5.01%,7.4%,0.64%
O=C(Nc1ccc(NC2=NCCN2)cc1)c1ccc(C(=O)Nc2ccc(NC3=NCCN3)cc2)cc1,17.6%,18.1%,6.75%
c1ccc(CNCCn2c(-c3ccc4c(c3)CCO4)nc3c(N4CCCC4)cccc32)cc1,11.7%,8.74%,6.86%
CN(C)Cc1ccc(-c2cc3ncnc(Nc4ccc(OCc5cccc(F)c5)c(Cl)c4)c3s2)[nH]1,3.19%,2.49%,1.76%

SMILES,inhibition [1],inhibition [2],inhibition [3]
Cc1nc(N)nc(N)c1OCCCCOc1ccccc1,3.87%,2.98%,2.4%
CN1CCc2cc(NS(=O)(=O)c3ccc(-c4ccc(Cl)s4)cc3)c(N3CCCCC3)cc2CC1,-0.61%,0.7%,-2.07%
Cc1noc(C)c1-c1cccc(CNCc2ccc(-c3cccc(-c4nc5ccccc5[nH]4)c3)cc2)c1,-0.68%,-1.65%,-4.01%
COc1ccc(Nc2ccnc3cc(Cl)ccc23)cc1OC,10.1%,10.7%,7.28%
OC(CNC1CCCCC1)Cn1c2ccc(I)cc2c2cc(I)ccc21 (centres undefined),0.77%,1.51%,1.17%
CCCC1(NC[C@@H](O)[C@H](Cc2ccccc2)NC(=O)c2cc(NCC)cc(N3CCCCS3(=O)=O)c2)CCCC1,4.97%,5.31%,3.48%
Clc1ccc(Nc2nc(Nc3ccc(Cl)c(Cl)c3)nc(Sc3nc4ccccc4[nH]3)n2)cc1Cl,8.07%,9.05%,7.05%
CC(C)COc1ccc(Cl)cc1Cc1ccc(-c2nc3ccc(Br)cc3[nH]2)o1,5.75%,5.74%,4.95%
COc1ccc(Nc2nc(N3CCCC3)c3ccccc3n2)cc1,17.6%,19.6%,14.3%
COc1ccc2nc3cc(Cl)ccc3c(NCCNCC(O)CO)c2n1 (centres undefined),7.93%,6.76%,5.98%
CN1CCC(N(Cc2ccc(N3CCN(Cc4c[nH]c5ccc(Cl)cc45)CC3)nc2)C2CC2)CC1,9.81%,4.81%,10.7%
CC(C)(C)c1cc(C(=O)N2CCN(c3ccc(C(F)(F)F)cn3)CC2)n(Cc2ccc(F)cc2)n1,-1.9%,-3.19%,-1.88%
CCCCOC(=O)C1=C(C)NC2=C(C(=O)CCC2)C1c1ccc(OC)c(Br)c1 (centres undefined),0.77%,-0.81%,-1.96%
Cc1ccc(NC(=O)c2ccc(CN3CCCN(Cc4cccc(O)c4)CC3)cc2)cc1F,7.81%,6.4%,6.83%
Cc1cc(N[C@@H](Cc2ccccc2)C(=O)NCc2cccc(F)c2)nc(Nc2ccccc2)n1,6.85%,7.5%,2.63%
COC(=O)C(C)NCC(=O)c1ccccc1 (centres undefined),6.16%,6.12%,6.79%
Cc1cc(N[C@@H](CC(C)C)C(=O)NC2CCCC2)nc(NCc2ccccc2C)n1,4.21%,4.39%,1.62%
Nc1ccc2nc(C=Cc3ccccc3)[nH]c2c1,1.45%,0.85%,3.06%
COc1cccc2c(N/N=C/c3ccc([N+](=O)[O-])cc3)ccnc12,11.3%,6.04%,1.25%
CN(C)CCNCc1ccc(-c2cccc(-c3nc4ccccc4[nH]3)c2)cc1,10.5%,8.93%,8.27%
NC1CCN(c2nc(NCCc3ccc(O)cc3)nc(NCc3ccccc3-c3ccc(C(F)(F)F)cc3)n2)CC1,4.18%,3.01%,2.19%
CCC(C)CN1CCCN(c2ccc(NC(=O)c3cccs3)cc2)CC1 (centres undefined),1.62%,-0.95%,5.89%
COc1ccc(CN2CCC(CNCc3cccc(-c4ccccc4)c3)CC2)cc1,3.34%,0.46%,3.8%
Cc1cc2c(NC(=O)NC3CCN(Cc4ccc(Cl)c(Cl)c4)CC3)cccc2cn1,0.94%,-0.05%,-3.37%
FC(F)(F)c1cccc(Nc2nc(-n3ccnc3)nc(-n3ccnc3)n2)c1,1.93%,0.62%,1.05%

SMILES,inhibition [1],inhibition [2],inhibition [3]
CCN(CCN(C)C)Cc1ccc(-c2ccc(NS(=O)(=O)c3cccc4cccnc34)cc2)cc1,14%,11.3%,6.11%
Cc1c(Cc2ccc(C(C)C)cc2)cnc2nc(N)nc(N)c12,1.34%,0.5%,1.42%
COc1cc(SC)c(Br)cc1-c1nc2ccncc2[nH]1,3.09%,2.12%,4.52%
CCC(ON1C(N)=NC(N)=NC1(C)C)c1ccc(Cl)cc1 (centres undefined),6.11%,8.81%,10.4%
Cc1cccc2nc(-c3cccc(-c4ccc(NC(=O)C(=O)c5cccn5C)cc4)c3)[nH]c12,2.86%,0.6%,-2.97%
Cc1sc(C)c(C(F)(F)F)c1CNCCCNc1cc(=O)c2ccccc2[nH]1,4.01%,4.67%,4.27%
O=C(NC1CCN(Cc2ccccc2)CC1)c1ccc2c(=O)n(Cc3ccc(Cl)cc3)c(=S)[nH]c2c1,0.69%,-0.17%,1.31%
Cc1cc(Nc2ncc(Cl)c(Nc3ccccc3C(N)=O)n2)n[nH]1,-1.31%,2.51%,3.02%
NC1=NC(c2ccccc2)N(c2ccc(Cl)c(Cl)c2)C(N)=N1 (centres undefined),9.2%,7.89%,9.84%
COC(=O)c1ccc(NC(=O)c2ccc(CCN3CCC(c4nc(COCC(F)(F)F)c(-c5ccc(F)cc5)o4)CC3)cc2)cc1,3.21%,3.11%,2.38%
C[C@@H]1CN(C(c2cccc(O)c2)c2cccc(C(=O)N(C)c3cccc(F)c3)c2)[C@@H](C)CN1C(c1cccc(O)c1)c1cccc(C(=O)N(C)c2cccc(F)c2)c1 (some centres undefined),3.79%,2.73%,2.45%
CC1(CCCCN2CCC(Oc3ccc(F)cc3F)CC2)C(=O)Nc2ccccc21 (centres undefined),3.9%,3.15%,5.35%
NC(=O)c1cccc(Nc2nccc(Nc3ccc(Oc4cccc5ccccc45)cc3)n2)c1,7.84%,7.66%,1.31%
Cc1cccc2nc(-c3cccc(-c4ccc(CNCc5ccccc5)cc4)c3)[nH]c12,5.37%,3.63%,1.78%
COc1ccccc1NC(=O)Nc1ccc(-c2cccc(-c3nc4ccccc4[nH]3)c2)cc1,3%,2%,3.27%
COc1cc(NC(=O)c2cc([N+](=O)[O-])ccc2NC(=O)CNC2CCCC(C)C2C)cc(OC)c1 (centres undefined),12%,4.27%,3.41%
CN(C)c1ccc(NC(=O)Nc2ccnc3ccccc23)cc1Br,8.81%,8.16%,6.85%
CC(C)N(Cc1cnc(N)c(C#N)n1)c1ccc(Cl)c(Cl)c1,3.62%,2.68%,2.67%
O=C(/C=C/c1ccc(Cl)c(Cl)c1)NCCCCCN1CCC(NC(=O)Nc2cc(F)ccc2F)CC1,2.34%,2.81%,6.16%
CNc1ccc(CNCc2cccc(-c3ccc(-c4nc5ccccc5[nH]4)s3)c2)cc1,1.37%,1.02%,0.87%
O=C(NCCN1CCCCC1)c1cc2cc(-c3ccccc3)ccc2n1S(=O)(=O)c1ccccc1,71.9%,74.7%,55.4%
CC(CN(C)C)C(=O)Nc1cccc(-c2ccc(-c3nc4cc(F)ccc4[nH]3)cc2)c1 (centres undefined),-1.76%,-3.5%,-0.1%
Cc1nc(C)c(CC(=O)Nc2cccc(-c3cccc(-c4nc5cc(C(F)(F)F)ccc5[nH]4)c3)c2)s1,2.61%,2.61%,1.2%

# Reference: ChEMBL document CHEMBL3433997, “St. Jude Leishmania screening dataset” (2016)
